# Laboratory results: the supplement of paper PMC8728848
# The entries come from a sample that favours the strongest signals as a whole.
# What was measured:
# Experiment in all cases: glycan array binding signal (z-score within array); higher = stronger binding
# Conditions in all cases: glycan notation: IUPAC condensed, linker removed
# [1] = target: Fuc(a1-2)[Gal(a1-3)]Gal(b1-4)GlcNAc(b1-2)Man(a1-3)[Fuc(a1-2)[Gal(a1-3)]Gal(b1-4)GlcNAc(b1-2)Man(a1-6)]Man(b1-4)GlcNAc(b1-4)GlcNAc
# Procedure, shortened: (§1)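 Negative Z-scores can be read as non-binding. The Z-score is calculated within each array and then averaged across arrays of one protein sequence at different concentrations or buffers and across linkers. Arrays, 3228 in all, were curated from the Consortium for Functional Glycomics database and kept only where the protein sequence was available.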
# [2] = target: Fuc(a1-2)[Gal(a1-3)]Gal(b1-4)[Fuc(a1-3)]Glc
# Procedure, shortened: as §1
# [3] = target: Fuc(a1-2)[GalNAc(a1-3)]Gal(b1-4)[Fuc(a1-3)]GlcNAc(b1-3)GalNAc
# Procedure, shortened: as §1
# Fuc(a1-3)GlcNAc = target: Fuc(a1-3)GlcNAc
# Procedure, shortened: as §1
# [4] = target: Gal(b1-3)GlcNAc(b1-3)Gal(b1-4)GlcNAc(b1-6)[Gal(b1-3)GlcNAc(b1-3)]Gal(b1-4)Glc
# Procedure, shortened: as §1
# [5] = target: Gal(b1-4)GlcNAc(b1-2)[Gal(b1-4)GlcNAc(b1-4)]Man(a1-3)[Gal(b1-4)GlcNAc(b1-2)[Gal(b1-4)GlcNAc(b1-6)]Man(a1-6)]Man(b1-4)GlcNAc(b1-4)GlcNAc
# Procedure, shortened: as §1
# [6] = target: Gal(b1-4)GlcNAc(b1-3)[Gal(b1-4)GlcNAc(b1-6)]GalNAc
# Procedure, shortened: as §1
# [7] = target: Gal(b1-4)GlcNAc(b1-3)[GlcNAc(b1-6)]Gal(b1-4)GlcNAc
# Procedure, shortened: as §1
# GalNAc(b1-3)GalNAc = target: GalNAc(b1-3)GalNAc
# Procedure, shortened: as §1
# [8] = target: GlcNAc(a1-4)Gal(b1-4)GlcNAc(b1-3)Gal(b1-4)GlcNAc
# Procedure, shortened: as §1
# [9] = target: GlcNAc(b1-2)[GlcNAc(b1-4)]Man(a1-3)[GlcNAc(b1-2)Man(a1-6)]Man(b1-4)GlcNAc(b1-4)GlcNAc
# Procedure, shortened: as §1
# [10] = target: GlcNAc(b1-2)[GlcNAc(b1-6)]Man(a1-6)[GlcNAc(b1-2)Man(a1-3)]Man(b1-4)GlcNAc(b1-4)GlcNAc
# Procedure, shortened: as §1
# GlcNAc(b1-4)GlcNAc = target: GlcNAc(b1-4)GlcNAc
# Procedure, shortened: as §1
# [11] = target: GlcNAc(b1-4)GlcNAc(b1-4)GlcNAc(b1-4)GlcNAc(b1-4)GlcNAc(b1-4)GlcNAc
# Procedure, shortened: as §1
# [12] = target: GlcNAc(b1-6)Gal(b1-4)GlcNAc
# Procedure, shortened: as §1
# [13] = target: GlcNAc6S(b1-3)Gal(b1-4)GlcNAc
# Procedure, shortened: as §1
# Kdn(a2-3)Gal(b1-4)Glc = target: Kdn(a2-3)Gal(b1-4)Glc
# Procedure, shortened: as §1
# [14] = target: Man(a1-2)Man(a1-2)Man(a1-3)Man
# Procedure, shortened: as §1
# [15] = target: Man(a1-2)Man(a1-2)Man(a1-6)[Man(a1-3)]Man
# Procedure, shortened: as §1
# [16] = target: Man(a1-2)Man(a1-3)[Man(a1-2)Man(a1-6)]Man(a1-6)[Man(a1-2)Man(a1-2)Man(a1-3)]Man
# Procedure, shortened: as §1
# [17] = target: Man(a1-2)Man(a1-3)[Man(a1-2)Man(a1-6)]Man(a1-6)[Man(a1-2)Man(a1-2)Man(a1-3)]Man(b1-4)GlcNAc(b1-4)GlcNAc
# Procedure, shortened: as §1
# [18] = target: Man(a1-2)Man(a1-3)[Man(a1-6)]Man(a1-6)[Man(a1-2)Man(a1-3)]Man(b1-4)GlcNAc(b1-4)GlcNAc
# Procedure, shortened: as §1
# [19] = target: Man(a1-2)Man(a1-6)[Man(a1-3)]Man(a1-6)[Man(a1-2)Man(a1-2)Man(a1-3)]Man
# Procedure, shortened: as §1
# [20] = target: Man(a1-2)Man(a1-6)[Man(a1-3)]Man(a1-6)[Man(a1-2)Man(a1-2)Man(a1-3)]Man(b1-4)GlcNAc(b1-4)GlcNAc
# Procedure, shortened: as §1
# Man(a1-3)[Man(a1-6)]Man = target: Man(a1-3)[Man(a1-6)]Man
# Procedure, shortened: as §1
# [21] = target: Man(a1-3)[Man(a1-6)]Man(a1-6)[Man(a1-2)Man(a1-3)]Man(b1-4)GlcNAc(b1-4)GlcNAc
# Procedure, shortened: as §1
# [22] = target: Neu5Ac(a2-3)Gal(b1-3)GlcNAc6S
# Procedure, shortened: as §1
# [23] = target: Neu5Ac(a2-3)Gal(b1-4)GlcNAc(b1-3)Gal(b1-4)GlcNAc
# Procedure, shortened: as §1
# [24] = target: Neu5Ac(a2-3)Gal(b1-4)[Fuc(a1-3)]GlcNAc
# Procedure, shortened: as §1
# Neu5Ac(a2-3)GalNAc = target: Neu5Ac(a2-3)GalNAc
# Procedure, shortened: as §1
# [25] = target: Fuc(a1-2)[Gal(a1-3)]Gal(b1-4)Glc
# Procedure, shortened: as §1
# [26] = target: Fuc(a1-2)[GalNAc(a1-3)]Gal(b1-4)[Fuc(a1-3)]GlcNAc
# Procedure, shortened: as §1
# [27] = target: Gal(b1-3)GalNAc(b1-3)Gal(a1-4)Gal(b1-4)Glc
# Procedure, shortened: as §1
# [28] = target: Gal(b1-3)[GlcNAc(b1-6)]GalNAc
# Procedure, shortened: as §1
# [29] = target: Gal(b1-3)[Neu5Ac(a2-6)]GalNAc
# Procedure, shortened: as §1
# [30] = target: Gal(b1-4)GalNAc(b1-3)[Fuc(a1-2)]Gal(b1-4)GlcNAc
# Procedure, shortened: as §1
# [31] = target: GalNAc(b1-3)Gal(a1-4)Gal(b1-4)GlcNAc
# Procedure, shortened: as §1
# [32] = target: Neu5Ac(a2-3)Gal(b1-3)GalNAc(b1-3)Gal(a1-4)Gal(b1-4)Glc
# Procedure, shortened: as §1
# [33] = target: Neu5Ac(a2-3)Gal(b1-3)[Fuc(a1-4)]GlcNAc
# Procedure, shortened: as §1
# [34] = target: Neu5Ac(a2-3)Gal(b1-4)GlcNAc(b1-3)Gal(b1-4)GlcNAc(b1-3)Gal(b1-4)GlcNAc
# Procedure, shortened: as §1
# [35] = target: Neu5Ac(a2-3)Gal(b1-4)GlcNAc(b1-3)Gal(b1-4)[Fuc(a1-3)]GlcNAc
# Procedure, shortened: as §1
# [36] = target: Neu5Ac(a2-3)[Neu5Ac(a2-6)]GalNAc
# Procedure, shortened: as §1
# [37] = target: Neu5Ac(a2-6)GalNAc(b1-4)GlcNAc
# Procedure, shortened: as §1
# [38] = target: Neu5Gc(a2-3)Gal(b1-3)[Fuc(a1-4)]GlcNAc
# Procedure, shortened: as §1
# [39] = target: Neu5Gc(a2-3)Gal(b1-4)GlcNAc
# Procedure, shortened: as §1
binder,measurement,setting,value
"CVN (Nostoc ellipsosporum), P81180 (protein) LGKFSQTCYNSAIQGSVLTSTCERTNGGYNTSSIDLNSVIENVDGSLKWQPSNFIETCRNTQLAGSSELAAECKTRAQQFVSTKINLDDHIANIDGTLKYE",glycan array binding signal (z-score),[1],0.048
same,glycan array binding signal (z-score),[2],-0.107
same,glycan array binding signal (z-score),[3],0.522
same,glycan array binding signal (z-score),Fuc(a1-3)GlcNAc,-0.306
same,glycan array binding signal (z-score),[4],-0.301
same,glycan array binding signal (z-score),[5],5.21
same,glycan array binding signal (z-score),[6],-0.095
same,glycan array binding signal (z-score),[7],-0.306
same,glycan array binding signal (z-score),GalNAc(b1-3)GalNAc,-0.306
same,glycan array binding signal (z-score),[8],-0.203
same,glycan array binding signal (z-score),[9],0.024
same,glycan array binding signal (z-score),[10],-0.3
same,glycan array binding signal (z-score),GlcNAc(b1-4)GlcNAc,-0.301
same,glycan array binding signal (z-score),[11],-0.306
same,glycan array binding signal (z-score),[12],-0.302
same,glycan array binding signal (z-score),[13],-0.222
same,glycan array binding signal (z-score),Kdn(a2-3)Gal(b1-4)Glc,-0.296
same,glycan array binding signal (z-score),[14],5.16
same,glycan array binding signal (z-score),[15],5.83
same,glycan array binding signal (z-score),[16],7.15
same,glycan array binding signal (z-score),[17],5.21
same,glycan array binding signal (z-score),[18],5.58
same,glycan array binding signal (z-score),[19],7.23
same,glycan array binding signal (z-score),[20],6.39
same,glycan array binding signal (z-score),Man(a1-3)[Man(a1-6)]Man,-0.299
same,glycan array binding signal (z-score),[21],4.22
same,glycan array binding signal (z-score),[22],-0.304
same,glycan array binding signal (z-score),[23],-0.3
same,glycan array binding signal (z-score),[24],-0.268
same,glycan array binding signal (z-score),Neu5Ac(a2-3)GalNAc,-0.303
"HMGB1 (Rattus norvegicus), P63159 (protein) MGKGDPKKPRGKMSSYAFFVQTCREEHKKKHPDASVNFSEFSKKCSERWKTMSAKEKGKFEDMAKADKARYEREMKTYIPPKGETKKKFKDPNAPKRPPSAFFLFCSEYRPKIKGEHPGLSIGDVAKKLGEMWNNTAADDKQPYEKKAAKLKEKYEKDIAAYRAKGKPDAAKKGVVKAEKSKKKKEEEDDEEDEEDEEEEEEEEDEDEEEDDDDE",glycan array binding signal (z-score),[25],0.151
same,glycan array binding signal (z-score),[26],-0.019
same,glycan array binding signal (z-score),Fuc(a1-3)GlcNAc,9.99
same,glycan array binding signal (z-score),[27],-0.447
same,glycan array binding signal (z-score),[28],-0.335
same,glycan array binding signal (z-score),[29],-0.379
same,glycan array binding signal (z-score),[30],-0.322
same,glycan array binding signal (z-score),[31],2.44
same,glycan array binding signal (z-score),[12],2.57
same,glycan array binding signal (z-score),[14],-0.58
same,glycan array binding signal (z-score),[32],-0.21
same,glycan array binding signal (z-score),[33],-0.164
same,glycan array binding signal (z-score),[34],-0.169
same,glycan array binding signal (z-score),[35],2.06
same,glycan array binding signal (z-score),[36],-0.263
same,glycan array binding signal (z-score),[37],2.1
same,glycan array binding signal (z-score),[38],2.69
same,glycan array binding signal (z-score),[39],0.031
